Growth data for 16 compounds are collected here from PubChem BioAssay (NCI).

This is part of a sample that, as a whole, favours compounds with a hit. Of some 83,000 tested, about 20% had one in any assay.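 Percent growth is the endpoint: 0 to 100 indicates growth inhibition (40 means 60% inhibition), 0 means no net growth, and negative values indicate cell death.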 A number with no mark means an inactive call. Active and inactive are the calls of the source. The calls were made as follows: active = growth percent below 10; inactive = the rest.

Test systems include DU-145 prostate; K-562 leukemia; MALME-3M melanoma; MDA-MB-231 breast; SF-268 CNS; SF-295 CNS; SF-539 CNS; UACC-257 melanoma; M14 melanoma; RXF 393 renal.
Holding throughout (experiment): NCI-60 one-dose screen, 48 h (100 = growth as untreated, 0 = no growth, -100 = all killed)
Holding throughout (settings): 10 µM unless noted

With `CC(=O)Oc1cc2cnc3c4cc(OC(C)=O)c(OC(C)=O)cc4ccc3c2cc1OC(C)=O`, the growth in the test on DU-145 prostate is 16.6%; with K-562 leukemia it was 6.46% (active); in the test with MALME-3M melanoma, 6.96% (active); in the test on MDA-MB-231 breast, 26.3%; in the test on SF-268 CNS it was 12.2%; in the test on SF-295 CNS, 13.9%. In addition, the figures for the growth in the test with SF-539 CNS, with UACC-257 melanoma and with M14 melanoma were -10.8% (active), 20.6% and 13.9%, respectively.
In the case of `c1c2c(cc3c1OCO3)Cc1cc3c(cc1Cc1cc4c(cc1C2)OCO4)OCO3`, the growth was 121% in the test on DU-145 prostate; 117% with K-562 leukemia; 116% with MALME-3M melanoma; 116% with MDA-MB-231 breast; 111% in the test on SF-268 CNS; 95.8% in the test with SF-295 CNS. Also, the growth with SF-539 CNS is 97.9%; with UACC-257 melanoma, 84.6%; in the test on M14 melanoma, 104%.
Take `Cc1csc2ccc(Cl)cc12`: the growth was 110% in the test on DU-145 prostate; 106% with K-562 leukemia; 97.7% in the test on MALME-3M melanoma; 97% in the test on MDA-MB-231 breast; 108% in the test with SF-268 CNS; 96.8% with SF-539 CNS. For the same compound, the growth in the test on UACC-257 melanoma was 102%; with M14 melanoma, 101%.
As to `C#Cc1nc2ccccc2c(=O)[nH]1`, the growth with DU-145 prostate was -41.8% (active); with K-562 leukemia it was -24.6% (active); in the test with MALME-3M melanoma it was -64.2% (active); in the test with MDA-MB-231 breast it was -57.5% (active); with SF-268 CNS it was -70.4% (active); in the test with SF-295 CNS, 41.3%. In addition, the growth was -70.1% (active) in the test on SF-539 CNS, -21.6% (active) in the test on UACC-257 melanoma and -11.2% (active) with M14 melanoma.
Turning to `NC(CC(=O)O)C(=O)OCc1ccccc1` (stereo unspecified), the growth in the test on DU-145 prostate was 109%; in the test with K-562 leukemia it was 106%; with MALME-3M melanoma, 81.1%; in the test with MDA-MB-231 breast it was 105%; in the test on SF-268 CNS it was 100%; in the test with SF-295 CNS it was 93.3%. Besides, the growth in the test with SF-539 CNS is 93.4%; in the test on UACC-257 melanoma it was 89.2%; in the test with M14 melanoma, 104%.
As to `CCCN(CCC)CN(CCC)CCC`, the growth with DU-145 prostate was 106%; in the test with K-562 leukemia it was 95.6%; in the test with MALME-3M melanoma, 97.6%; with RXF 393 renal, 98.2%; in the test on SF-268 CNS, 102%; with SF-295 CNS it was 107%. For the same compound, the results for the growth with SF-539 CNS, with UACC-257 melanoma and in the test on M14 melanoma were 102%, 100% and 102%, respectively.
As for `CCCCN(CCCC)CCC(C)(O)c1cc2ccccc2c2ccccc12` (stereo unspecified), the growth in the test with DU-145 prostate is 75%; in the test on K-562 leukemia, 15.7%; in the test with MALME-3M melanoma, 30.7%; in the test with RXF 393 renal, 87.8%; with SF-268 CNS, 57.3%; with SF-295 CNS, 79.8%. The growth is 103% in the test on SF-539 CNS, 82.8% in the test on UACC-257 melanoma and 90.7% with M14 melanoma.
Take `CCCCN(CC)CCCCCCCCCCN1CCCc2cc(OC)ccc21`: the growth is 48.5% with DU-145 prostate; -38.7% (active) with K-562 leukemia; -28.6% (active) with MALME-3M melanoma; 92.7% in the test with RXF 393 renal; 49.7% with SF-268 CNS; 43.5% in the test with SF-295 CNS. The growth is 93.1% in the test on SF-539 CNS, 103% in the test with UACC-257 melanoma and 88.2% in the test on M14 melanoma.
Take `O=C(O)C(O)C(O)C(=O)O.[NH-]C1CCCCC1[NH-].[Pt+2]` (stereo unspecified): the growth in the test with DU-145 prostate was 107%; in the test on K-562 leukemia, 105%; in the test on MALME-3M melanoma it was 127%; in the test on MDA-MB-231 breast, 98.7%; in the test with SF-268 CNS, 104%; with SF-539 CNS, 105%. For the same compound, the growth in the test with UACC-257 melanoma is 122%; in the test with M14 melanoma, 103%.
As for `COc1ccc2nc(NC(=O)c3cccnc3Nc3cc(OC)c(OC)c(OC)c3)sc2c1`, the growth with DU-145 prostate was -56.1% (active); in the test with K-562 leukemia it was 15.7%; with MDA-MB-231 breast it was -9.82% (active); with RXF 393 renal, -39.2% (active); in the test with SF-268 CNS, -73.1% (active); in the test on SF-295 CNS it was 54.2%. Further, the growth in the test with SF-539 CNS is -57.1% (active); in the test on UACC-257 melanoma, 49.9%; with M14 melanoma, 48.4%.
As to `N#Cc1ccc(NC(=O)Nc2ccc(Cc3ccc(NC(=O)Nc4ccc(C#N)cc4)cc3)cc2)cc1`, the growth was 40.5% in the test on DU-145 prostate; 11.5% in the test with K-562 leukemia; 27.5% with MALME-3M melanoma; 51.4% with RXF 393 renal; 44.5% in the test with SF-268 CNS; 12.1% with SF-295 CNS. Moreover, the results for the growth in the test with SF-539 CNS, in the test on UACC-257 melanoma and with M14 melanoma were 50.7%, 26.3% and 37.2%, respectively.
Take `O=C1C=CC(Nc2ccccc2[N+](=O)[O-])C1Nc1ccccc1[N+](=O)[O-]` (stereo unspecified): the growth in the test on DU-145 prostate is -69.1% (active); in the test with K-562 leukemia, 5.11% (active); in the test on MALME-3M melanoma, -89.7% (active); with RXF 393 renal it was -96.4% (active); in the test with SF-268 CNS, 75.8%; with SF-295 CNS, 67.5%. Also, the growth is -93.6% (active) in the test with SF-539 CNS, 28.7% with UACC-257 melanoma and -68.9% (active) in the test on M14 melanoma.
With `Cc1cc(Nc2nc(N3CCOCC3)nc3ccccc23)n[nH]1`, the growth in the test on DU-145 prostate is 75.2%; in the test with K-562 leukemia, 56.3%; in the test with MALME-3M melanoma, 66.4%; in the test with MDA-MB-231 breast, 84.9%; with SF-268 CNS it was 63.8%; in the test on SF-295 CNS, 73.4%. In addition, the growth in the test with UACC-257 melanoma was 76%; with M14 melanoma, 45.8%.
`CCN(CC)c1ccc(CNc2cc(C)nc3ccc(OC)cc23)cc1`: the growth in the test on DU-145 prostate is 58.7%; with K-562 leukemia, -35.6% (active); in the test with MALME-3M melanoma, -77.5% (active); with RXF 393 renal it was 77%; in the test on SF-268 CNS, 72.7%; with SF-295 CNS, 16.5%. Further, the growth with SF-539 CNS was 76%; in the test on UACC-257 melanoma it was 18.7%; in the test with M14 melanoma it was 48.8%.
On to `CCN(CC)CC(C)(C)C(=O)/C=C/c1ccccc1`, for which the growth with DU-145 prostate is 8.96% (active); in the test with K-562 leukemia it was 6.77% (active); in the test with MALME-3M melanoma, 37.4%; in the test with RXF 393 renal, 30.3%; in the test on SF-268 CNS it was 91.3%; with SF-295 CNS, 87.6%. Moreover, the growth was 28.8% in the test on SF-539 CNS, 65.9% in the test on UACC-257 melanoma and 31.9% with M14 melanoma.
As to `CCN(CC)CCCNc1cccc2c(SCc3ccccc3)ccnc12`, the growth with DU-145 prostate was -22.8% (active); in the test on K-562 leukemia, -63% (active); in the test on MALME-3M melanoma, -84.3% (active); in the test with RXF 393 renal it was 88.4%; in the test with SF-268 CNS it was 23.9%; in the test with SF-295 CNS it was 61%. The growth with SF-539 CNS is 81.4%; with UACC-257 melanoma, 88.1%; with M14 melanoma, -47.4% (active).
